From PubChem
An excerpt weighted towards active compounds, which were near 8% of everything screened.
RORgamma inh: inhibitors of mouse ROR gamma transcriptional activity. P51450. Drosophila S2 Gal4-RORgamma UAS-luciferase reporter, 20 h. Potency, µM (top dose mostly 53.6 µM), actives largely listed as inhibitors. 5.4% of 310,000 active. AID 2551; note: nearly all actives have a fitted effect of over 60% in size
Target sequence (P51450 whole entry, looked up, the tested form may be a part): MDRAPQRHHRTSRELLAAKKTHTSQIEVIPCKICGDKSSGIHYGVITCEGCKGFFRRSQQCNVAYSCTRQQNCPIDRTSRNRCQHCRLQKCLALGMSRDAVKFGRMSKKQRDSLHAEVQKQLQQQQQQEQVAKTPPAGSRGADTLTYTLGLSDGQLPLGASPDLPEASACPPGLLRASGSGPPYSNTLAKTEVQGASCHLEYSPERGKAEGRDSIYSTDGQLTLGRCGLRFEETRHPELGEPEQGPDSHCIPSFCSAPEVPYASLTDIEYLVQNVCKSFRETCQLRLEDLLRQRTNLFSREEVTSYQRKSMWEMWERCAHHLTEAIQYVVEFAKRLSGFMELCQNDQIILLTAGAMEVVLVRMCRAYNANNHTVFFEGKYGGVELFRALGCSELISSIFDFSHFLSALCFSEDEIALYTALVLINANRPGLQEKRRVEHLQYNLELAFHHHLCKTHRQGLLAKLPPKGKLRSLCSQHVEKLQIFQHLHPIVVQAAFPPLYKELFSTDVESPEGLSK
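Schneider cells (Drosophila), stable Gal4 DBD–ROR gamma + UAS-luc; 1 hr cmpd preincubation; Cu2+ induction 700 uM final; 20 hr ambient; luminescence.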
ELG1 repair inh: inhibitors of ELG1-dependent DNA repair in HEK293T cells | HEK293T ELG1-luciferase reporter, luminescence, 16 h; DNA damage induced by 5-fluorouridine | 2.3% of 330,000 active | AID 504467 | Potency, µM (highest dose often 46.1 µM), actives largely listed as inhibitors; note: nearly all actives have a fitted effect of over 55% in size
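Reporter activity after DNA damage by 5-fluorouridine is monitored. Compound-treated cells incubate 16 hr at 37 °C, then ONE-Glo is added for 30 min before luminescence reading.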
FBPA coupling cs: counter-screen for Giardia aldolase inhibitors: coupling enzyme system; coupling enzyme system counterscreen, AmpLite Red fluorescence; activity change, negative = inhibition, % at 58.2 µM, hits read low; 0.67% of 290,000 active; AID 2472; in the data active = activity change below about -30%
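Counterscreen of the coupled detection system alone, without aldolase: glyceraldehyde-3-phosphate coupling enzymes plus AmpLite Red readout. Compounds at 57.5 uM final, 10 min RT preincubation, 20 min RT reaction, fluorescence 525/598 nm.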
TSHR antagonist: human thyrotropin receptor antagonism; 0.2% of 330,000 active; activity change, negative = inhibition, % at 11.5 µM; TSHR-expressing cells, TSH-stimulated cAMP HTRF, 2 h; active compounds read low;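 active = activity change below a set negative limit, meaning inhibition stronger than a set level, cut at about -70% in these data; inconclusive = activity change between two set negative limits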
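TSHR-expressing cells were treated with compounds, then stimulated with TSH at EC80 (4nM final) for 2 hours at 37 deg C. Cellular cAMP was measured by HTRF competition between lysate cAMP and cAMP-d2 for a cryptate-labelled anti-cAMP antibody.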
VP16 counter: inhibits Gal4-VP16 luciferase reporter, ROR gamma counter-screen. Drosophila S2 Gal4-VP16 UAS-luciferase, luminescence, 20 h. Potency, µM (highest dose often 53.6 µM), usual class: inhibitors. 3.5% of 310,000 active;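 note: Gal4-VP16 expression switched on by copper sulfate through the metallothionein promoter; nearly all actives have a fitted effect of over 50% in size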
Each line names hits and unclear results; the compound was inactive in the other large screens. Unless noted, calls come from the whole dose curve; as a rule, active = well fitted curve in the direction sought with a large enough effect; inconclusive = small, poorly fitted or top-dose-only effect, or another doubt; inactive = no such curve, though single readings can be large; an effect the other way counts as inactive or inconclusive.

CCc1ccc(/C(C)=N/NC(=O)c2ccccn2)cc1	RORgamma inh inconclusive, ELG1 repair inh inconclusive
O=C(Nc1nccs1)c1nc(-c2ccccc2)n(-c2ccccc2)n1	ELG1 repair inh inconclusive, TSHR antagonist inconclusive
CC[C@H](C)[C@H](NC(=O)[C@H](CCC(=O)O)NC(=O)CNC(=O)[C@@H](NC(=O)[C@@H]1CCCN1C(=O)[C@@H](NC(=O)[C@@H]1CCCN1C(=O)[C@@H]1CCCN1C(=O)[C@H](CC(N)=O)NC(=O)[C@H](CC(N)=O)NC(=O)[C@@H](NC(=O)[C@H](CCSC)NC(=O)[C@H](Cc1c[nH]c2ccccc12)NC(=O)CNC(=O)[C@@H](NC(=O)[C@H](CCC(N)=O)NC(=O)[C@@H](N)CCC(=O)O)[C@@H](C)CC)[C@@H](C)O)[C@@H](C)CC)C(C)C)C(=O)O	none (no result: ELG1 repair inh, TSHR antagonist)
COc1ccc(-c2cc(C(=O)OCC(=O)NC3CC3)c3ccccc3n2)cc1	none (no result: RORgamma inh, FBPA coupling cs, VP16 counter)
COc1cccc(NC(=S)N2CCN(S(=O)(=O)c3ccccc3)CC2)c1	none (no result: FBPA coupling cs)
CCCC[n+]1ccn(C2=C([O-])c3ccccc3C(=O)/C2=N\S(=O)(=O)c2ccc(Br)cc2)c1	FBPA coupling cs -59, VP16 counter inconclusive
CCCCn1c(=O)[nH]c(=O)c2c1nc(-c1ccc(OCCC)c(OCC)c1)n2CCOC	ELG1 repair inh 6.5µM
CCOc1ccc2nc(NC(=O)CSc3ccc(Cl)cc3)sc2c1	RORgamma inh 11µM, VP16 counter inconclusive
CCC1(C)Cc2c(sc3nnn(CC(=O)Nc4ccccc4C)c(=O)c23)CO1 (stereo unspecified)	ELG1 repair inh 10µM
CCn1c(-c2cc(OC)c(OC)c(OC)c2)n[nH]c1=S	RORgamma inh inconclusive, ELG1 repair inh inconclusive
O=C(O)c1ccc(-c2ccc(/C=N/Nc3ccc([N+](=O)[O-])cc3)o2)cc1	none
O=C(NNC1=C(C(=O)C(F)(F)F)CCC1)c1ccccc1Cl	RORgamma inh 5.6µM, ELG1 repair inh inconclusive, VP16 counter 6.3µM
COCCCNC(=S)NNC(=S)Nc1ccc(F)cc1F	RORgamma inh 7.1µM
CCOC(=O)c1c(C)oc2c1c(C=NCCO)c(O)c1ccccc12	RORgamma inh 11µM, ELG1 repair inh inconclusive, FBPA coupling cs -65, VP16 counter inconclusive
C=CCNC(=O)C(=O)Nc1ccc2c(c1)N(S(=O)(=O)c1cccs1)CCC2	ELG1 repair inh inconclusive (no result: RORgamma inh, FBPA coupling cs, VP16 counter)
Cc1cc(SCC#N)n2nc(C)c(-c3ccccc3)c2n1	RORgamma inh 1.26µM, ELG1 repair inh 23.1µM, VP16 counter 2.51µM
O=c1oc(-c2ccc(Cl)c(Cl)c2)nn1-c1ccc(C(F)(F)F)cn1	none
Cn1cnc2c(N3CCCCC3)nccc21	none
O=C(Nc1nccs1)c1ccc(Cl)c([N+](=O)[O-])c1	RORgamma inh 6.31µM, VP16 counter 4.47µM
Fc1ccccc1CN1CCCN(C(=S)Nc2cccc(Cl)c2)C1	RORgamma inh 7.1µM, VP16 counter inconclusive
COc1ccc(S(=O)(=O)N2c3ccc(Cl)cc3[C@](O)(c3ccccc3Cl)[C@@H]2C(=O)N2CCC[C@H]2C(N)=O)cc1OC	VP16 counter inconclusive (no result: ELG1 repair inh, TSHR antagonist)
CC(C)CO/N=C1/C[C@@H](O)[C@@H](O)[C@@H]2[C@@H]3C(=O)N(C[C@@H]4CCCO4)C(=O)[C@H]3CC[C@H]12	none (no result: ELG1 repair inh, TSHR antagonist)
Cn1nnnc1Sc1ncnc2scc(-c3cccc(C(F)(F)F)c3)c12	ELG1 repair inh inconclusive (no result: RORgamma inh, FBPA coupling cs, VP16 counter)
CCOC(=O)c1ccc(NC(=S)N2CCSC2c2c(F)cc(F)cc2F)cc1 (stereo unspecified)	RORgamma inh 13µM, ELG1 repair inh inconclusive, VP16 counter inconclusive
Cc1ccc(NC(=S)N2CCCN(Cc3ccc(F)cc3)C2)c(C)c1	RORgamma inh 13µM, VP16 counter inconclusive
Cc1ccc(Oc2ccc(NS(=O)(=O)c3cccc(C(=O)O)c3)cc2)cc1	none (no result: RORgamma inh, FBPA coupling cs, VP16 counter)
Cc1c(Cl)cccc1NC(=S)N1CCCN(Cc2ccccc2F)C1	RORgamma inh 13µM, VP16 counter inconclusive
Cc1ccc(-c2csc(N(CCO)CCCn3c(C(F)(F)F)nc4cc(C(F)(F)F)ccc43)n2)cc1	RORgamma inh 10µM, VP16 counter inconclusive
C=CCOC(=O)C1=C[C@H](c2coc3ccccc3c2=O)C[C@H](OCc2ccc(CO)cc2)O1	ELG1 repair inh 8.2µM, VP16 counter inconclusive
CCOC(=O)CC[C@H](NC(=O)Cn1cnc2c(SC)nc(N)nc21)C(=O)OCC	none (no result: RORgamma inh, FBPA coupling cs, VP16 counter)
COc1ccc(C2SCCN2C(=S)Nc2ccc(Cl)cc2)cc1 (stereo unspecified)	RORgamma inh 13µM, VP16 counter inconclusive
Cc1oc2cc3c(C(=O)N4CCCCC4)c(C)oc3cc2c1C(=O)N1CCCCC1	RORgamma inh 2µM, ELG1 repair inh inconclusive, VP16 counter inconclusive
CCCN1CCC(NC(=O)Nc2cc(Cl)ccc2OC)CC1	none
Cc1ccc(C(=O)Nc2ccc(S(=O)(=O)N3CCOCC3)cc2)cc1C	ELG1 repair inh inconclusive
COc1ccc2c([N+](=O)[O-])c(Cl)[nH]c2c1	FBPA coupling cs -32.0
CC[C@H](CO)Nc1nc(Nc2cccc(Cl)c2)c2ncn(C(C)C)c2n1	RORgamma inh inconclusive, ELG1 repair inh 7.3µM, VP16 counter 3.2µM
C=C1c2cccc(OC)c2O[C@H](C(=O)OCC)[C@@H]1CC(CC)CCCC (stereo partly specified)	VP16 counter inconclusive
Cc1cc2nccc(-c3ccncc3)n2n1	ELG1 repair inh 13µM
Cn1c(-c2ccc(F)cc2)cnc1SCC(=O)N1CCCc2ccccc21	none
COc1ccc(CN(CC2CCCO2)C(=O)CN2C(=O)COc3ccccc32)cc1OC (stereo unspecified)	ELG1 repair inh 12µM
C/C(=N\NS(=O)(=O)c1ccc(C(C)(C)C)cc1)c1ccccc1	none
CNc1ccc(Br)cc1C(O)c1ccccc1 (stereo unspecified)	RORgamma inh 13µM, ELG1 repair inh inconclusive, VP16 counter inconclusive
CC1CN(C(=O)c2cccc(S(=O)(=O)N3CCN(c4ccccc4)CC3)c2)CC(C)O1 (stereo unspecified)	none (no result: RORgamma inh, FBPA coupling cs, VP16 counter)
Cc1nc2sccn2c1-c1csc(NCc2ccccc2)n1	RORgamma inh inconclusive, VP16 counter 1µM
CN(Cc1ccccc1F)c1nc(-c2cccnc2)nc2ccccc12	ELG1 repair inh inconclusive
CCc1nnc(NC(=O)C2Cc3ccccc3CN2S(=O)(=O)CC)s1 (stereo unspecified)	none
Nc1ccc(N2CCCCC2)cc1N1CCCCC1	none
CCCCNc1cc(C)nc(NCc2ccccc2)n1	RORgamma inh inconclusive, ELG1 repair inh 14.6µM, VP16 counter 7.08µM
CC(C)c1ccc(OCC(=O)NNC(=S)NC(=O)c2ccco2)c(Br)c1	RORgamma inh 6.31µM, VP16 counter 6.31µM
Cc1cccc2cc(C#N)c(NCCNC(=S)NCCCN3CCOCC3)nc12	RORgamma inh 4µM
Cc1cccc(C)c1NC(=O)CNCC(=O)N(C)C	none
COc1cc(/C=N/Nc2nc(N3CCCC3)nc(N3CCCC3)n2)ccc1OCc1ccccc1F	RORgamma inh inconclusive, ELG1 repair inh inconclusive, TSHR antagonist -71
O=C1C2C3C=CC(C3)C2C(=O)N1CNc1ccc(O)cc1 (stereo unspecified)	FBPA coupling cs -54
CN(C)c1ccc(N2CN=C3SCC(=O)N3C2)cc1	ELG1 repair inh inconclusive, FBPA coupling cs -51
C=C1OC(CO)(n2cnc3c(N)ncnc32)C(O)C1O (stereo unspecified)	none (no result: ELG1 repair inh, TSHR antagonist)
